Among all 320,000 compounds or so, about 2,100 (0.66%) were called active. Roughly 53% stayed inconclusive and do not appear here. Calls follow the shape of the dose curve; as a rule, active = well fitted inhibition curve with a large enough effect in the signal ratio, with a control signal flat (not every such curve was filed as active); inconclusive = small, poorly fitted or top-dose-only effect, or effect the other way, or a change in a side signal; inactive = flat fitted curve, though single readings scatter; the % refers to the signal ratio. Many of the other results were omitted from the sample, so actives are more common in it than they were.
assay: qHTS Assay for Lipid Storage Modulators in Drosophila S3 Cells; settings: BODIPY lipid droplet fluorescence, 18-24 h, cells fed with added oleic acid; cell number change: measured here: cell count max response; series mostly up to 46.1 µM;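 as to cell number change: cells counted by Cell Tracker Red CMTPX staining in the red channel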
Outline: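 Drosophila S3 cells got compounds at several concentrations plus oleic acid (400 uM solution). Laser-scanning cytometry with 488 nm excitation read lipid droplets at 500-530 nm and cells at 575-640 nm. Percent activity was relative to 20 uM Triacsin C.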
Potency is read from the fitted curve at half-maximal effect.

SMILES | Potency | cell number change
COC(=O)CN(c1cccc(F)c1)S(C)(=O)=O | inactive | –
Cc1ccc(NC(=O)N(CCC(=O)O)Cc2ccccc2)cc1 | inactive | –
COc1ccccc1CNC(=O)Cn1cccc1C(=O)c1ccccc1C | inactive | -15.2%
CCCCCCC(=O)NN1CCN(C)CC1 | 25.9 µM (active) | -18.7%
COc1ccc(CCN(C)CC(O)COC(c2ccc(F)cc2)c2ccc(F)cc2)cc1OC (stereo unspecified) | inactive | -8.84%
CN1/C(=C/c2cccc[n+]2CCO)Sc2ccccc21 | inactive | 0.676%
COc1cc(OC)cc(C(=O)N(Cc2nc(-c3cccc(C)c3)no2)C(C)C)c1 | inactive | –
O=C(N/N=C/c1ccco1)c1cc(C2CC2)nc2ccccc12 | inactive | -1.9%
CCOc1c([N+](=O)[O-])cc2c(C)c(C(=O)N3CCN(C)CC3)oc2c1OCC | inactive | -1.04%
CSc1nnc(-c2ccccc2)n1N | inactive | 9.66%
COc1ccccc1CC(=O)Nc1cc(OC)c(NC(=O)c2ccccc2)cc1OC | inactive | -14.4%
CCOC(=O)N1CCN(S(=O)(=O)c2ccc(Cl)cc2)CC1 | inactive | 24.3%
COc1ccc2c(c1)c1nnc(SCC(=O)NC3CC3)nc1n2C | 1.46 µM (active) | -8.55%
O=[N+]([O-])/C=C/c1cn(Cc2ccccc2)c2ccccc12 | 10.3 µM (active) | –
COc1ccc(CNC(=O)[C@H](C)NC(=O)C2CCN(S(=O)(=O)c3ccc(C)cc3)CC2)cc1 | inactive | -4.43%
Cc1sc2ncnc(SCC(=O)Nc3ccc(CN4CCCC4)cc3)c2c1C | inactive | 13.1%
CC(Oc1cc2oc(=O)c3c(c2cc1Cl)CCC3)C(=O)N1C[C@H]2C[C@@H](C1)c1cccc(=O)n1C2 (stereo partly specified) | inactive | 18.9%
COC(=O)c1c(NC(=O)CSc2nnc(C)c(=O)[nH]2)sc(C)c1C | inactive | -15.8%
COc1ccccc1C1=CC(=O)C[C@H](c2ccc(Cl)cc2)C1 | inactive | -15.5%
Cc1c(NC(=O)C(C)N2CC(C)OC(C)C2)c(=O)n(-c2ccccc2)n1C (stereo unspecified) | 7.31 µM (active) | 11.9%
CCN(CC)C(=O)c1cccc(NC(=O)CC23CC4CC(CC(C4)C2)C3)c1 | 0.231 µM (active) | 17.9%
CN1/C(=C\C=N\NC(=O)c2ccc(O)cc2)C(C)(C)c2ccccc21 | 2.31 µM (active) | -19.2%
O=C(N/N=C/C=C/c1ccc([N+](=O)[O-])cc1)C1COc2ccccc2O1 (stereo unspecified) | inactive | -22.4%
Cc1c(C(=O)NCc2cccnc2)oc2ccc(S(=O)(=O)N3CCCCCC3)cc12 | inactive | –
O=C(Nc1ccc2ccccc2c1)c1ccc(Cl)cc1Cl | inactive | -1.02%
O=C(OCC(=O)N1CCCC1=O)c1nc(Cl)c(Cl)c(Cl)c1Cl | 7.08 µM (active) | -29%
C=CCn1c(SCC(N)=O)nc2sc3c(c2c1=O)CCC3 | inactive | -3.38%
CC1(C)CC(=O)C2=C(C1)N=C1SCCC(=O)N1C2c1ccccc1 (stereo unspecified) | inactive | 9.02%
